Screening results (PubChem BioAssay)
Shown are actives, neighbours in structure and some others; about 3.4% of the full set was active somewhere.
MITF primary = human MITF inhibition, primary screen; AlphaScreen MITF homodimerization, bead proximity signal; inhibition, % at 2.6 µM; 0.91% of 650,000 active; in the data active = inhibition above about 50%;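 also: 0% = vehicle wells with protein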
Target sequence (O75030 whole entry, looked up): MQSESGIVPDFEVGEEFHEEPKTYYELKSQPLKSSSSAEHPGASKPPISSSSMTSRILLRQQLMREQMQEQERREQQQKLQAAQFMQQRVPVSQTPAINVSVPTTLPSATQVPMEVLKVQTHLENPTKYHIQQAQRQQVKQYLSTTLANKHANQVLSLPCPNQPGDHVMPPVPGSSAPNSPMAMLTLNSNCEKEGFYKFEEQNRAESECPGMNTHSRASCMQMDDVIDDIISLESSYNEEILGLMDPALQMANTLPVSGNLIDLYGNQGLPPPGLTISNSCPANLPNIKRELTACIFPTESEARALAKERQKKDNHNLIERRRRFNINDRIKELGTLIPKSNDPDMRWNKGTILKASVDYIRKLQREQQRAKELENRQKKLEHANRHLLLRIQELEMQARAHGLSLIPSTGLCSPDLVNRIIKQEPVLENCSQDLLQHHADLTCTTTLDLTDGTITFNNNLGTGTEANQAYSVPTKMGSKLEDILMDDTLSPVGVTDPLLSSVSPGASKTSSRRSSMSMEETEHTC
FBW7 activator = activators of human E3 ligase FBW7. Q969H0. AlphaScreen FBW7–phospho-cyclin E peptide binding, activator screen. normalized activity (activation), % at 26.1 µM. 0.13% of 650,000 active. AID 1259310; in the data active = normalized activity above about 1.9%;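 also: purified mutant Fbw7 with reduced substrate affinity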
TEAD-YAP inh = TEAD-YAP interaction inhibition. HEK-TIYL cells, TEAD-Gal4/YAP UAS-luciferase luminescence. inhibition, % at 9.12 µM. 1.4% of 640,000 active; in the data active = inhibition above about 32%;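 also: 0% = median of test compound wells and 100% = reference inhibitor wells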
GPR151 ag = activates the human receptor GPR151; activation, % at 11.2 µM; Q8TDV0; AID 1508602; 1% of 650,000 active; PathHunter beta-arrestin GPR151 cells, luminescence; in the data active = activation above about 4.9%;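 also: 0% = median of compound wells and 100% = cells with positive control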
Starred values were filed as active, the others as inactive.

SMILES | MITF primary | FBW7 activator | TEAD-YAP inh | GPR151 ag
FC(F)(F)c1cccc(N2C(=S)N=C(Nc3ccccc3)C23CCCCC3)c1 | 21 | 0 | 6 | 1
O=C(CN1CCN(c2nc(-c3ccc(F)cc3)cs2)CC1)N1CCOCC1 | 17 | 0 | 2 | -1
O=C(COc1ccc(CO)cc1Cl)Nc1ccccc1 | 10 | 1 | 49* | -3
O=C(c1ccco1)N1CCCC(c2nc(-c3ccncc3)ncc2-c2ccccc2)C1 (centres undefined) | 17 | 0 | 5 | 0
COc1cc(C=Nc2ccccc2)cc(Br)c1O | 2 | 0 | 1 | 0
c1cc(Cn2ccnc2)cc(Nc2nccc(-c3cncc(N4CCOCC4)c3)n2)c1 | -5 | -1 | 87* | 1
CCC(C)(C)c1ccc(OCCCC[n+]2ccc(C)cc2)c(C(C)(C)CC)c1 | -8 | 0 | 45* | 0
Cc1cc(C)c[n+](C(C)C(=O)c2ccc(-c3ccccc3)cc2)c1 (centres undefined) | 4 | 0 | 72* | 1
CCn1c(-c2ccc(F)cc2)csc1=Nc1cc(OC)c(Cl)cc1OC | 28 | -1 | 33* | 2
O=c1[nH]c2nonc2nc1Nc1ccccc1F | 6 | 0 | 73* | -2
CNC(=O)c1ccccc1Nc1cc(Nc2ccc3c(c2)CCC(=O)N3C)ncc1C(F)(F)F | -2 | 0 | 78* | -1
COc1ccc(C(=O)N/N=C/c2cccc(OC)c2O)cc1 | 28 | 0 | 8 | -1
COc1ccc(CCNC(=O)c2csc(Nc3nc4ccccc4n3C)n2)cc1 | 10 | 0 | 2 | 1
COc1ccc(N2CC(NC(=O)C3CCCC3)CC2=O)cc1 (centres undefined) | 12 | 0 | 4 | -1
COc1ccc2cc3cc(C(=O)NCCc4ccc(OC)c(OC)c4)oc3nc2c1 | -13 | 0 | 45* | 2
COc1ccc(-c2nc3cc(C)ccc3o2)cc1N | 13 | 0 | 88* | -8
COc1ccc(N(CCCN2C(=O)c3cccc4cccc(c34)C2=O)C(=O)c2cc(Cl)cc(Cl)c2)cc1 | -2 | 0 | 4 | -1
O=C(CSc1nncn1-c1ccccc1)Nc1nc2c(F)c(F)c(F)cc2s1 | 10 | 3.9* | -7 | -1
COc1ccc(-c2cccc(C(=O)Nc3ccc(NC(C)=O)cc3)c2)cc1 | 6 | 0 | 2 | -1
O=C(O)c1nn2cc(Br)cnc2c1Br | 15 | 0 | 2 | 0
CSc1ccccc1NC/C=C/c1ccc([N+](=O)[O-])o1 | 8 | 0 | 7 | 2
Cc1cc(C(=O)N(CC2CCCO2)c2nc3ccc(F)cc3s2)no1 (centres undefined) | 6 | 0 | -51 | 0
CN(C)c1cccc(Nc2nc(NCc3ccccc3)c3ncn(-c4ccsc4)c3n2)c1 | 12 | 1 | -1 | 0
CC(=O)C1=NN(c2ccc(Cl)cc2)C(c2ccc3c(c2)OCO3)N1C(C)(C)C (centres undefined) | 28 | 2.0* | 2 | 0
Cc1ccc(-n2c(SCC(=O)NCc3ccccc3)nc3n[nH]c(C)c3c2=N)cc1C | 2 | 0 | 41* | 0
SMILES | MITF primary | FBW7 activator | TEAD-YAP inh | GPR151 ag
CCN1/C(=C/c2ccc3ccccc3[n+]2CC)C=Cc2ccccc21 | 20 | 0 | 88* | 4
Clc1cccc(Nc2nc3nonc3nc2N2CCCCC2)c1 | 6 | 0 | 43* | 0
Cc1cc(N2CCCCC2)nc(NCCNC(=O)/C=C/c2ccccc2)n1 | -1 | 0 | 38* | -2
CCOC(=O)c1c(N)sc(C(=O)OC)c1CC(=O)OC | 0 | 0 | 7 | 2
CC(C)(C)C1CCc2c(sc(NC(=O)c3cccc(Cl)c3)c2C(=O)O)C1 (centres undefined) | 9 | 0 | 53* | -2
C(=N\Nc1cccc2cccnc12)/c1ccccn1 | 38 | 0 | 24 | -3
COc1ccccc1CNS(=O)(=O)c1cc(C(=O)Nc2ccc(Br)cc2)ccc1F | 1 | 0 | 33* | 3
O=C1N[C@@H](Cc2ccccc2)C(=O)N2CCN(Cc3ccc(Cl)cc3)C[C@H]12 | -5 | 2.1* | 2 | -2
O=C(NCCc1ccccc1)c1ccc(OC2CCN(C(=O)c3ccco3)CC2)cc1 | -13 | 0 | 83* | -1
O=C(CCSc1ccc(Cl)cc1)Nc1nc(-c2ccccn2)cs1 | 1 | 0 | 34* | 4
CCCNC(=O)C1CCCN(S(=O)(=O)c2c(C)noc2/C=C/c2cccs2)C1 (centres undefined) | -1 | 0 | -10 | 0
O=[N+]([O-])c1cc(C(F)(F)F)ccc1Sc1nnnn1-c1ccccc1 | 2 | 0 | 2 | 0
Cc1ccc(OCC(=O)N/N=C\c2ccc(O)c([N+](=O)[O-])c2)cc1 | -15 | 0 | -9 | 0
Cc1ccccc1-n1nnnc1Sc1ccc([N+](=O)[O-])c2cnccc12 | -7 | 0 | 44* | 1
CC1CCCCN1C(=O)CSc1nnc(-c2ccc3c(c2)OCO3)o1 (centres undefined) | 3 | 0 | -3 | 3
Clc1ccc(CN2CCN(/N=C/c3c(Cl)nc4sccn34)CC2)cc1 | 9 | 0 | 40* | 2
O=C(Nc1ccc(Br)cc1)c1ccc(F)c(S(=O)(=O)NCc2ccco2)c1 | -4 | 0 | 43* | 0
CCc1ccccc1N(C(C)=O)C1C=CS(=O)(=O)C1 (centres undefined) | 2 | 0 | 0 | 5
C=CCc1ccccc1OCC(=O)N/N=C/c1ccccc1 | -6 | 0 | 51* | 0
Cc1ccc(NCCCC(=O)N/N=C/c2cccnc2)cc1 | 0 | 0 | 5 | 0
Cc1ccccc1CN1CCN2C(=O)[C@@H]3CCCN3C(=O)[C@H]2C1 | 17 | 1 | 46* | -1
COc1cc(C)ccc1OCCCN1CCCCCC1 | 9 | 0 | 0 | 2
O=C1N/C(=C/c2cccc(F)c2)C(=O)N1Cc1ccc(Br)cc1 | 1 | 0 | 55* | -1
CCCN(C(=O)c1coc(=O)c2ccccc12)c1cccc(Cl)c1 | 2 | 0 | 68* | 0
N#Cc1ccccc1Cn1nc(-c2cccc3ncccc23)oc1=O | 14 | 0 | 53* | 0
SMILES | MITF primary | FBW7 activator | TEAD-YAP inh | GPR151 ag
COc1ccc2c(=O)c(-c3ccc4c(c3)OCCO4)coc2c1 | 8 | 0 | -67 | -1
COc1ccc(CC(=O)Nc2cc(Nc3ccccc3-c3ncco3)c(C(F)(F)F)cn2)cc1 | -14 | 0 | 54* | -1
COc1ccc(/C=N/Nc2cc(-n3cc(C)cn3)ncn2)c(OC)c1 | -6 | 0 | -3 | -1
COCCN(Cc1cc2cc3c(cc2[nH]c1=O)OCO3)C(C)=O | 13 | 0 | 0 | 0
O=C1N[C@H](CO)C(=O)N2CCN(CC3CCCCC3)C[C@H]12 | -5 | -1 | 5 | 2
COc1cccc(/C=N/NC(=O)c2cccc(Cn3cccn3)c2)c1O | 11 | 0 | -3 | -1
O=C1NC(=S)S/C1=C\c1ccc(SCc2ccco2)o1 | 58* | -1 | 18 | -1
CC(=O)Nc1ccc(NC2=C/C(=N/S(=O)(=O)c3ccccc3)c3ccccc3C2=O)cc1 | 33 | 0 | 99* | 0
CCc1ccc(C(=O)NCc2ccncc2)s1 | 10 | 1 | 4 | -1
COc1ccc(CC(=O)Nc2sc3c(c2C#N)CCCC3)cc1OC | 9 | 0 | 28 | 0
Clc1ccc(OCCN2CCNCC2)c(Cl)c1 | 45 | 0 | 5 | 1
